Assay outcomes (PubChem BioAssay)
Kir21 inh: inhibitors of mouse Kir2.1 inward-rectifier potassium channel; Inward rectifier potassium channel 2 (Mus musculus), P35561; HEK293-Kir2.1, FluxOR thallium flux fluorescence; hits give low values; B-score at 10 µM; hit rate 0.85% among 310,000; AID 1672, 2009;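 active = fluorescence ratio B-score at or below minus 3 SD of library scores, with starting-brightness B-score within 2 SD, cut at about -4.2 in these data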;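 also: channel flux triggered by added potassium and thallium sulfate stimulus; B-score of peak minus minimum fluorescence over baseline after thallium stimulus; more negative B-score means stronger Kir2.1 block with less thallium influx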
CHT block: inhibitors of human choline transporter CHT; hit rate 0.86% among 310,000; B-score at 10 µM; CHT-expressing cells, membrane potential dye, choline response; hits give low values;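 active = B-score over 3 SD under the library average, and starting fluorescence ratio not unusually high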;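 also: choline stimulus applied at its EC90 after an EC20 pre-addition; B-score computed on integrated fluorescence ratio after choline addition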
Target sequence (Q9GZV3 whole entry, looked up): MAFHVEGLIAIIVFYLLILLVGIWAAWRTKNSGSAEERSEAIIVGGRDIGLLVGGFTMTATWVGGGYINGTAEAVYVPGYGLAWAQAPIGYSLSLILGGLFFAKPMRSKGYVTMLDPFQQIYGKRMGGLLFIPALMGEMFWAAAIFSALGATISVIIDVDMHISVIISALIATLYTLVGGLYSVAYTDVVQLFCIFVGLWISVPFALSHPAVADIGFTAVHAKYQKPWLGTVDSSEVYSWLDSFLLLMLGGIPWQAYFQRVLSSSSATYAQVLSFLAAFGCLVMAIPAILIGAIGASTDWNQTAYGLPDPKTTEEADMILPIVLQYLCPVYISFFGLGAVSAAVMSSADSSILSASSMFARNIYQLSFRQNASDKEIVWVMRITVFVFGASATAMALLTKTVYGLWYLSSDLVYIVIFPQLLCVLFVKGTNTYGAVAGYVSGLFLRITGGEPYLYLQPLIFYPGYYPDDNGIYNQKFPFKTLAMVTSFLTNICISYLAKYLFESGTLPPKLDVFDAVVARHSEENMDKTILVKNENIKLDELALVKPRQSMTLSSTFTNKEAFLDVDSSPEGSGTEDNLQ
CHT allo act: CHT positive allosteric modulators, primary screen, cell-based, membrane potential dye, choline EC20; High affinity choline transporter 1 (Homo sapiens), Q9GZV3; CHT-expressing cells; hits give high values; LV-AA mutant CHT in HEK293 cells; B-score at 10 µM; hit rate 0.49% among 310,000;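 active = initial fluorescence not abnormally high and integrated response B-score, plate-corrected, over 3 SD above library mean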
TMEM16A inh: TMEM16A chloride channel inhibitors, primary screen, cell-based, HTS | normalized B-score (activity score, 25-100; higher = stronger inhibition) at 10 µM | hit rate 1.2% among 310,000 | Anoctamin-1 (Mus musculus), Q8BHY3 | HEK293 TMEM16A/YFP iodide influx fluorescence, ionomycin;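 active = ratio plate-corrected score three or more library SD toward inhibition, starting fluorescence score within five deviations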;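 also: score derived from kinetic fluorescence span divided by baseline fluorescence per well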
GPR7 antag: GPR7 receptor antagonists, primary screen, cell-based, fluorescence, single concentration; Neuropeptides B/W receptor type 1 (Homo sapiens), P48145; GPR7-expressing cells, fluorescence antagonist assay; inhibition, % at 4.4 µM; hit rate 1.1% among 290,000; in the data active = inhibition above about 16%, passing the limit was not always enough;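 also: cells stimulated with the agonist NPW; 0% = agonist with vehicle and 100% = vehicle without agonist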
ANO1 activ: TMEM16A chloride channel activators or potentiators, primary screen, cell-based, HTS. Anoctamin-1 (Mus musculus), Q8BHY3. HEK293 TMEM16A/YFP-H148Q/I152L, iodide quench fluorescence; hits give low values. B-score at 10 µM. hit rate 0.3% among 340,000. AID 623877, 2012;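 active = fluorescence-ratio B-score plate-corrected deviation score at least 3 library SD below zero, with starting fluorescence score within 5 deviations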;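 also: channel opened by trigger with iodide after compound preincubation; score built on the fluorescence ratio of max minus min over baseline; more negative score means more quench and so TMEM16A activation or potentiation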
CHT block conf: CHT inhibitors, confirmation, cell-based, membrane potential dye, duplicate; shares compounds with CHT block; CHT-expressing cells, choline membrane potential dye; LV-to-AA substituted CHT, HEK293 cells; CHT activity remaining % of control (hits give low values), % at 10 µM; hit rate 70% among 2,400; AID 493221, 2011;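 active = choline transporter activity left, mean of duplicates at 10 µM, below buffer-only control mean minus 3 SD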;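 also: depolarization triggered by choline at its EC90 following an EC20 pre-addition; 0% = hemicholinium-3 full block and 100% = buffer-only control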
HEK293 MPD ctr: membrane potential effects in parental HEK293, counter-screen for CHT inhibitor project, cell-based, membrane potential dye | hit rate 4% among 2,400 | choline response; active = decrease or increase beyond buffer ±3SD | AID 493222, 2011 | membrane potential ratio readout (active if shifted either direction beyond buffer ±3SD; no single direction) at 10 µM | shares compounds with CHT block;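 also: parental cells lack the transporter so any hit is non-specific; ratio is peak minus trough fluorescence over baseline after EC90 choline challenge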
Active calls of the source: *; i = inactive; · = no result shown. Compounds with a hit are over-represented: about 3.7% of the library has one in this group of screens.

SMILES	Kir21 inh	CHT block	CHT allo act	TMEM16A inh	GPR7 antag	ANO1 activ	CHT block conf	HEK293 MPD ctr
Cc1cc(/C=N/NC(=O)c2ccncc2)c(C)n1-c1ccccc1	-0.52	-6.8*	i	i	-5	i	30%*	i
COc1cccc(OCCSc2nnc3sc4ccccc4n23)c1	-0.59	-8.7*	i	i	6	i	i	i
Cn1c(SCc2ccc(C#N)cc2Cl)nc2ccccc21	-0.17	-11*	i	i	3	i	3.8%*	i
C=CCOc1ccccc1CNCc1ccc(F)cc1	-1.8	-7.5*	i	i	0	i	26%*	-14*
CCCNc1nc2nc3ccccn3c(=O)c2cc1C(=O)NCCN1CCOCC1	0.51	i	i	i	-8	i	·	·
O=C(NC1CCCCC1)c1cccnc1Sc1ccccc1	0.04	i	i	i	-8	i	·	·
CN(C)CCCNc1nc(-c2ccccc2)c2c(c1C#N)CC(C)(C)OC2	-2	i	i	i	0	i	·	·
O=C(Nc1cccc(C(=O)N2CCCCC2)c1)c1ccccc1Br	0.6	-5.2*	i	i	-2	i	25%*	i
CN1CCN(S(=O)(=O)c2ccc(NC(=O)Nc3cccc(Cl)c3)cc2)CC1	0.76	-8.1*	i	i	3	i	29%*	i
CC(NC(=O)C1CCN(C(=O)Nc2ccccc2)CC1)c1ccc(Cl)cc1 (stereo not given)	·	·	·	·	·	i	·	·
Cc1ccc(Oc2c(CO)c(-c3ccccc3)nn2C)cc1	0.63	i	i	i	-8	i	·	·
Cc1ccc(NC(=O)C[n+]2cc(-c3ccc(C)cc3)n3c2CCC3)cc1	-0.74	i	i	i	-8	i	·	·
CCc1c(C)[nH]c2ccccc2c1=O	·	-5.2*	i	i	-8	·	63%*	i
Cc1ccc(S(=O)(=O)Nc2cc(C(=O)NCCN3CCCC3)ccc2N2CCCCC2)cc1	-0.42	-8.6*	i	i	0	i	23%*	3.8*
Cc1nc(-c2ccc([N+](=O)[O-])cc2)sc1C(=O)O	0.83	i	i	i	-5	i	·	·
CC(C)(C)c1cc(C(F)(F)F)nc(SCCCNC(=O)c2ccco2)n1	-3.6	-5.5*	i	i	-2	i	i	i
COc1ccc(C(C)=O)cc1CSc1nc2ccccc2c(=O)n1-c1ccccc1	0	i	i	i	-1	i	·	·
CCOC(=O)[C@H]1[C@H]2COc3ccccc3[C@@H]2N2C(=O)CN(Cc3ccc(C)cc3)C(=O)[C@@]12C	·	·	·	·	·	i	·	·
C=CCn1c(SC2CCOC2=O)nc2scc(C3CC3)c2c1=O (stereo not given)	-0.83	-5.7*	i	i	-11	i	47%*	i
CCN(CC)S(=O)(=O)c1cc(C(=O)Nc2nncs2)c(Cl)cc1Cl	-0.04	-9.5*	i	i	14	i	50%*	i
Cc1c(NCc2cc(Cl)cc(Cl)c2O)c(=O)n(-c2ccccc2)n1C	-0.27	-5*	i	i	-1	i	i	i
CCN1CCn2c3c(c4cccc(C)c42)CCCC31 (stereo not given)	-2.5	-11*	i	i	-7	i	36%*	i
COc1cc(CNc2ccc(N3CCCCC3)cc2)ccc1OCC(=O)NC(C)(C)C	-1.3	-9.9*	i	i	-11	i	47%*	i
CCOC(=O)N1CCN(C(=O)CCCn2c(=S)[nH]c3ccc(Br)cc3c2=O)CC1	-1.2	-5.3*	i	i	-7	i	55%*	i
O=C(CSc1cccc(C(F)(F)F)c1)NCc1ccccc1	-0.23	-5.8*	i	i	-2	i	i	i
SMILES	Kir21 inh	CHT block	CHT allo act	TMEM16A inh	GPR7 antag	ANO1 activ	CHT block conf	HEK293 MPD ctr
Nc1c(C(=O)NCCN2CCOCC2)c2nc3ccccc3nc2n1CCc1ccccc1F	-0.63	-7.8*	i	i	9	i	30%*	i
N/C(=N\c1nc2ccccc2o1)NC(=O)c1ccccc1Br	-0.26	i	i	i	-6	i	·	·
c1ccc(CN2CCN(c3nc4ccccc4n4cnnc34)CC2)cc1	-1.9	-5.5*	i	i	-2	i	59%*	i
Cc1ccc(NS(=O)(=O)c2c(C)[nH]c(C)c2C(=O)N2CCCCC2)cc1F	-0.68	i	i	i	7	i	·	·
Cc1ccc(-c2nc(CS(=O)(=O)CC(=O)N3CCCCCC3)c(C)o2)cc1	0.19	i	i	i	1	i	·	·
N#CCCN1CCN(C(=O)c2c(N)no[n+]2[O-])CC1	-0.96	i	i	i	1	i	·	·
Cc1cc(NC(=O)CSCC(=O)OCC(=O)c2cccc(Br)c2)no1	·	·	·	·	·	i	·	·
CCCN1CCC(Oc2cccc(C(=O)NCCc3ccccc3)c2)CC1	-3.7	-11*	i	i	-2	i	6.5%*	i
S=C(Nc1ccccc1Oc1ccccc1)Nc1cccc(Cl)c1Cl	-4.3	i	i	i	5	i	·	·
COc1ccc(C(=O)c2c3ccc(C(F)(F)F)cc3[n+]([O-])n2CCCN)cc1	-0.19	-6.3*	i	i	·	i	22%*	i
Cc1ccc(NC(=O)COC(=O)c2ccc(Cl)nc2)cc1S(=O)(=O)N1CCCCC1	·	·	·	·	·	i	·	·
Cc1noc(NS(=O)(=O)c2ccc(NC(=O)COc3ccc(Cl)cc3Cl)cc2)c1C	1	-6.4*	i	i	-17	i	39%*	i
COc1ccc(CCN2C(=O)N[C@@H](C(C)C)C2=O)cc1	-0.22	i	i	i	-6	i	·	·
